BAZ2B inh: inhibitors of human BAZ2B bromodomain; Potency, µM (highest dose often 114 µM), hits mostly inhibitors; AlphaScreen BAZ2B-H3K14Ac peptide displacement; AID 504333; actives 4.4% (n = 360,000); also: nearly all actives have a fitted effect of over 60% in size
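AlphaScreen displacement: compounds (up to 110uM) incubated 30 min at room temperature with a preformed 50 nM BAZ2B/50 nM biotinylated H3K14Ac peptide complex in PBS pH 7.4 with Tween-20. Donor and acceptor beads at 10 ug/mL final added, 20 min light-protected before reading.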
Six1-Eya2 blk: inhibitors of human Six1/Eya2 interaction | AlphaScreen GST-Six1/His-Eya2 binding, biochemical; hits give low values | activity change, % (concentration not given with the values) | actives 0.56% (n = 360,000); in the data active = activity change below about -65%; inconclusive = mostly about -30% to -63%
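GST-Six1 + His-Eya2 (5X stock: 250/500 nM); Tris pH 8.0, 300 mM NaCl, 0.05% BSA, 0.02% Tween 20; GSH donor/Ni acceptor beads; 1 h 37 °C dark; AlphaScreen readout.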
G9a inh: G9a (human) methyltransferase inhibition. G9a H3K9 monomethylation, AlphaScreen, 2 h. AID 504332. Potency, µM (highest dose often 102 µM), usual class: inhibitors. actives 8.8% (n = 350,000). Q96KQ7; also: nearly all actives have a fitted effect of over 75% in size
Target sequence (Q96KQ7 913-1193 limits assumed): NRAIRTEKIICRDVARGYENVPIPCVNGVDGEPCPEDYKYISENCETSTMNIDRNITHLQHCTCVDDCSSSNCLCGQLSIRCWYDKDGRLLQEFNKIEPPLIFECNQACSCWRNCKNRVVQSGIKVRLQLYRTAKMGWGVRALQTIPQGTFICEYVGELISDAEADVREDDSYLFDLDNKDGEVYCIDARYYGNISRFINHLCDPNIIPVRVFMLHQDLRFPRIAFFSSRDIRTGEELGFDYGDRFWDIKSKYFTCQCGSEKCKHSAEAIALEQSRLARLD
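Methyltransferase reactions run at room temperature for 2 h (20 nM enzyme, 500 nM biotin-H3K9 peptide, 20 uM SAM) after a 15 min compound preincubation; product detected by AlphaScreen beads and anti-H3K9me1 antibody.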
JMJD2A Tudor inh: JMJD2A Tudor domain (human) inhibition. AlphaScreen JMJD2A-Tudor / H3K4me3 peptide binding. O75164. actives 4.4% (n = 390,000). Potency, µM (top dose mostly 114 µM), most hits filed as inhibitors. AID 504339; also: nearly all actives have a fitted effect of over 50% in size
CtBP-E1A blk: inhibitors of CtBP/E1A interaction. AlphaScreen GST-E1A/His-CtBP binding, 1536-well; hits give low values. activity change, % (test concentration not listed). actives 0.49% (n = 340,000). AID 651724; in the data active = activity change below about -65%; inconclusive = mostly about -30% to -63%
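Protein mix (5X: 125 nM each GST-E1A, His-CtBP) was incubated with pinned compound 2 h at 37 deg C in dark, in 50 mM Tris pH 8.0 buffer with 300 mM NaCl. Glutathione donor and nickel acceptor beads followed; AlphaScreen signal read after 1 h.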
HP1b binding inh: inhibitors of HP1-beta chromodomain binding to methylated histone tails. P83916. AlphaScreen HP1-beta / biotin-H3K9me3 peptide binding. actives 0.56% (n = 390,000). Potency, µM (series often up to 114 µM), hits mostly inhibitors; also: nearly all actives have a fitted effect of over 70% in size
Target sequence (P83916 whole entry, looked up): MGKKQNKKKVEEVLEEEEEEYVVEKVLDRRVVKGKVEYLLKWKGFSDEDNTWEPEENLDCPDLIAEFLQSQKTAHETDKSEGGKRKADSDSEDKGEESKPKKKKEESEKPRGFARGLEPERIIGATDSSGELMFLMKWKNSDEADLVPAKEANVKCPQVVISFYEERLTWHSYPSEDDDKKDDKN
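AlphaScreen: HP1-beta (50 nM) preformed 30 min with biotin-H3(1-18)K9me3 peptide (50 nM) in PBS pH 7.4, 0.01% Tween-20. Compound added for 30 min at RT, then streptavidin donor/nickel chelate acceptor beads (10 ug/mL) for 30 min.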
Each line names hits and unclear results; the compound was inactive in the other large screens; ! = repeats disagree. In the library only some 10% were active in any assay of this set; here they are far more common. Unless noted, calls follow the shape of the dose curve; as a rule, active = well fitted inhibition curve with a large enough effect; inconclusive = small, poorly fitted or top-dose-only effect; inactive = no such curve, though single readings can be large or run the other way.

Cc1cc(-c2ccccc2)nc2cc(C(=O)NCc3ccco3)nn12	BAZ2B inh 50.1µM, G9a inh 50.1µM, JMJD2A Tudor inh inconclusive
CC(=O)Nc1ccc(S(=O)(=O)NCC(=O)OCC(=O)N2CCN(c3ccccc3)CC2)cc1	G9a inh 50.1µM
COc1ccc(NC(=O)CC2NCCNC2=O)c(OC)c1 (centres undefined)	none (no result: Six1-Eya2 blk, CtBP-E1A blk)
CCc1ccccc1S(=O)(=O)Cc1ccc(C(=O)NCCc2ccc(C)cc2)o1	JMJD2A Tudor inh 20µM (no result: Six1-Eya2 blk, CtBP-E1A blk)
O=C(NNC(=O)C12CC3CC(CC(C3)C1)C2)c1ccccn1	Six1-Eya2 blk -66 (no result: G9a inh)
O=c1[nH]c(CSc2nnc(-c3ccncc3)n2Cc2ccco2)nc2ccccc12	none
CCC(C)c1ccc(O)c(NC(=O)c2cccnc2)c1 (centres undefined)	G9a inh 50.1µM
S=C(Nc1ccccn1)NC1CCCCC1	BAZ2B inh inconclusive
CN(C)CCCNCCCNC(=O)/C(=N\O)c1ccccn1	BAZ2B inh 50µM, Six1-Eya2 blk inconclusive, G9a inh 7.9µM, JMJD2A Tudor inh inconclusive, CtBP-E1A blk inconclusive
O=C(O)c1cc(Br)ccc1NN=C1CCCCC1	G9a inh 2.8µM
CN(C)c1ccc(NC(=O)COC(=O)Cn2nnc3ccccc32)cc1	G9a inh 40µM
O=C1C2CC=C(Cl)CC2C(=O)N1CC1OCCc2ccccc21 (centres undefined)	G9a inh inconclusive
O=c1cc(CSc2ccccc2)[nH]c2ccccc12	none
Cc1cc(Br)ccc1NC(=S)Nc1cccc([N+](=O)[O-])c1	G9a inh 44.7µM
Cc1cc2c(s1)c1cnn(Cc3ccccc3Cl)c(=O)c1n2C	none (no result: BAZ2B inh, Six1-Eya2 blk, G9a inh, CtBP-E1A blk, HP1b binding inh)
Cc1c(C(=O)Nc2ccccc2C(=O)N2CCOCC2)cccc1[N+](=O)[O-]	none
O=C(N/N=C1/C(=O)c2cccc3cccc1c23)c1ccc(Cl)cc1	BAZ2B inh 50.1µM, G9a inh inconclusive, JMJD2A Tudor inh 35.5µM
COc1ccccc1N1CCN(C(=O)C(CC(C)C)NC(=O)C2CCCCC2)CC1 (centres undefined)	none
CCC(C)NC(=O)CCCN1C(=O)CCn2nc(-c3cccn3C)cc21 (centres undefined)	none (no result: Six1-Eya2 blk, CtBP-E1A blk)
Cc1cccc(C(=O)NC(=S)NC(C)c2ccccc2)c1 (centres undefined)	none (no result: BAZ2B inh, G9a inh)
CCc1cccc(CC)c1NC(=S)Nc1ccccc1	none
COc1ccc(-c2csc(NCc3ccco3)n2)cc1	BAZ2B inh 50.1µM, G9a inh 39.8µM, JMJD2A Tudor inh 79.4µM, HP1b binding inh inconclusive
CCOc1ccc(NC(=O)Cn2nnc(-c3nc(-c4ccncc4)no3)c2N)cc1	none (no result: Six1-Eya2 blk, CtBP-E1A blk)
COc1ccccc1N/C=C(\C#N)c1nc2ccccc2[nH]1	none (no result: CtBP-E1A blk)
Cc1[nH]n(-c2ccccc2)c(=O)c1C(=O)c1ccc([N+](=O)[O-])cc1	G9a inh 50µM
O=C(CSc1nnc(NC(=O)c2c(F)cccc2F)s1)NCc1ccco1	G9a inh 45µM
COc1ccc(OC)c2sc(N3CCN(C(=O)C(C)(C)C)CC3)nc12	none (no result: Six1-Eya2 blk, CtBP-E1A blk)
CCN1CCSc2ccc(C(=O)Nc3ccc(NC(C)=O)cc3)cc21	G9a inh 50.1µM
CC(C)n1c(CCC(=O)O)ccc1-c1ccccc1	G9a inh inconclusive
Cc1nc(-c2ccc(S(=O)(=O)N(Cc3ccccc3)C(C)C)cc2)co1	none (no result: Six1-Eya2 blk, CtBP-E1A blk)
O=C(Cc1c(F)cccc1Cl)OCC(=O)N1CCN(c2ccccc2)CC1	none (no result: BAZ2B inh, G9a inh, CtBP-E1A blk)
Cc1c(C)n(Cc2ccccc2)c2ccc(C(=O)O)cc12	none (no result: BAZ2B inh, G9a inh)
N#C/C(=N\Nc1ccc(Cl)c(Cl)c1)C(=O)C1CC1	BAZ2B inh 45µM, JMJD2A Tudor inh 50µM, HP1b binding inh inconclusive (no result: G9a inh)
CSc1ccc(CCNC(=O)c2ccc3c(c2)nc2n3CCC(C)C2)cc1 (centres undefined)	none (no result: Six1-Eya2 blk, CtBP-E1A blk)
CC(=N\O)/C(CN(C)C)=N/O	G9a inh inconclusive, JMJD2A Tudor inh 79.4µM

Bioassay records as filed in PubChem.
